In the library only some 1.2% were active in any assay of this set; here they are far more common.
Luc counter = Kinase-Glo luciferase inhibition (counter-screen); Potency, µM (series often up to 38.3 µM), most hits filed as inhibitors; Q27757; hit rate 0.28% among 200,000; Kinase-Glo luciferase, ATP luminescence, 8 min; active means well fitted inhibition curve with a large enough effect; inconclusive means small, poorly fitted or top-dose-only effect; further: nearly all actives have a fitted effect of over 60% in size
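Luminescence was the read-out, taken after 8-minute incubation at ambient temperature. Luciferase turned over luciferin with 10 uM ATP in imidazole pH 7.2 buffer containing KCl, MgCl2, Tween 20 and BSA.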
KCNH2 3.1 block = blocks the human KCNH2 3.1 channel isoform; activity change, % (tested at about 1.8 µM); U2OS KCNH2 3.1, thallium flux FluxOr; stronger effect = lower value; hit rate 0.95% among 340,000;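 active means maximum activity change below -70%; inconclusive means maximum activity change from -70% to -50%; inactive means maximum activity change above -50%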;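 further: thallium influx rate constant from kinetic fluorescence after stimulation buffer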
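We transduce U2OS cells with the mutant 3.1 virus, culture them overnight, load FluxOr with Red40 quencher for 45 min, then add stimulation buffer and read kinetically for 2 min to derive a normalized rate constant.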
hERG WT inh = KCNH2 (human, wildtype) channel inhibition; activity change, % at 1.84 µM; hit rate 0.37% among 340,000; U2OS, BacMam KCNH2, thallium flux FluxOr; stronger effect = lower value; Q12809; AID 720551;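 active means maximum activity change below -70%; inconclusive means maximum activity change between -70% and -50%; inactive means maximum activity change above -50%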
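U2OS cells transduced with wild-type KCNH2 virus are loaded with FluxOr dye for 45 min, and thallium flux is measured in kinetic reads before and after stimulation buffer. Rate constants are normalized to DMSO controls.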
Large screens that a line does not name were inactive.

COCCNC(=O)CN1C(=O)c2cccc3cccc1c23	none (no result: Luc counter)
COc1ccc(S(N)(=O)=O)cc1C(=O)NNC(=O)c1cccc(S(=O)(=O)N2CCOCC2)c1	none (no result: Luc counter)
CCCC[C@@H](CN[C@H](C)CNC)NCC1CCC(C(C)(C)C)CC1 (some centres not stated)	none (no result: Luc counter)
CCOc1ccc(-n2c(=S)sc3c(=O)n(-c4ccc(F)cc4)c(SCC(=O)O)nc32)cc1	hERG WT inh -239 (no result: Luc counter)
C=C1C(=O)OC2C=C(CO)C3OC3C3OC3(C)CC(OC(=O)/C(=C/C)COC(C)=O)C12 (configuration not stated)	none (no result: Luc counter)
Cc1ccc(S(=O)(=O)N2CCOCC2)cc1NC(=O)COC(=O)/C=C/c1ccco1	none (no result: Luc counter)
CC1(C)Cc2c(sc3c2c(N)nc(=S)n3Cc2ccc(Br)cc2)CO1	KCNH2 3.1 block -103.8, hERG WT inh inconclusive (no result: Luc counter)
O=C(NCCCn1ccnc1)C1CCN(S(=O)(=O)c2ccc(F)cc2)CC1	none (no result: Luc counter)
c1ccc(N2CCN(c3nc(NCc4ccco4)c4ccccc4n3)CC2)cc1	KCNH2 3.1 block -103.7, hERG WT inh -80.7
c1ccc(CN2CCN(Cc3c[nH]c4ccccc34)CC2)cc1	none (no result: Luc counter)
O=C(C1COc2ccccc2O1)N1CCN(c2ccc([N+](=O)[O-])cc2)CC1 (configuration not stated)	KCNH2 3.1 block -73 (no result: Luc counter)
O=C1CC[C@@H](OCc2ccccc2)CCN1CC[C@H](Sc1ccccc1)c1ccccc1	none (no result: Luc counter)
Cn1ncc2c(=S)nc(Cl)[nH]c21	none (no result: Luc counter)
CCOc1ccccc1-c1nc(C(N)=O)c2[nH]c(=O)n(-c3ccc(F)cc3)c2n1	KCNH2 3.1 block -84
COc1ccccc1NS(=O)(=O)c1cccc(NC(=O)Nc2ccccc2)c1	none
CCNC(=S)Nc1cccc(S(=O)(=O)Nc2ccccc2OC)c1	KCNH2 3.1 block -85 (no result: Luc counter)
COc1cc(CN(C)CCc2ccccc2)ccc1OCc1ccccc1	KCNH2 3.1 block -95
O=C(O)C[C@@H](C(=O)O)c1ccccc1[N+](=O)[O-]	none (no result: KCNH2 3.1 block, hERG WT inh)
CC(C)Cn1cnc2c1c(=O)n(CC(=O)Nc1ccc3c(c1)OCO3)c(=O)n2Cc1ccccc1	hERG WT inh -86.3
Oc1ccc(-c2nc3ccccn3c2NCc2ccc3c(c2)OCO3)cc1	KCNH2 3.1 block inconclusive
Cc1ccc(/C=C2\SC(=S)N(CCCC(=O)Nc3ccc(O)cc3)C2=O)cc1	none (no result: Luc counter)
COc1ccc(OC)c(S(=O)(=O)Nc2ccccc2C)c1	none
CC[C@]12CCCN3CCc4c(n(c5ccccc45)[C@@](O)(C(=O)OC)C1)[C@@H]32	KCNH2 3.1 block -103 (no result: Luc counter)
O=C(CN1C(=O)NC(Cc2c[nH]c3ccccc23)C1=O)Nc1ccccc1Br (configuration not stated)	none (no result: Luc counter)
O=C(Nc1c(O)c2ccccc2[nH]c1=O)c1ccco1	none (no result: Luc counter)
Cc1c(O)ccc(C(=O)CN2CCN(c3ccccc3)CC2)c1O	none (no result: Luc counter)
Cn1c(N2CCN(C(=O)Nc3ccc(F)cc3)CC2)nc2ccccc21	none
COc1ccc(Cn2c(CO)cnc2SCC(=O)Nc2cc(C)on2)cc1	none (no result: Luc counter)
O=C(CN(c1ccccc1)S(=O)(=O)c1ccccc1)N1CCN(Cc2ccc3c(c2)OCO3)CC1	none
CCOc1cc(/C=C(\C#N)C(=O)Nc2cccc(C(=O)O)c2)ccc1OCc1ccccc1Cl	none (no result: Luc counter)
Cc1ccc(N2C(=O)c3cccc4c([N+](=O)[O-])ccc(c34)C2=O)c2cccnc12	KCNH2 3.1 block -98.2 (no result: Luc counter)
CC(=O)Nc1ccc(Oc2ccc(S(=O)(=O)N3CCCC3)cn2)cc1	none (no result: Luc counter)
CCn1c(SC(C)C(=O)Nc2ccc(N3CCOCC3)cc2)nnc1C1CC1 (configuration not stated)	none (no result: Luc counter)
CC(C)(C)NC(=O)CCc1nnc(Cc2c[nH]c3ccccc23)o1	KCNH2 3.1 block -109.7
COc1ccc(N/C=C\C(=O)c2ccc(Br)cc2)cc1OC	none
COc1ccc(CCNC(=O)CCNS(=O)(=O)c2cccc(Cl)c2)cc1OC	none
Cc1cc(C)cc(NC(=S)N2CCN(S(C)(=O)=O)CC2)c1	none (no result: Luc counter, KCNH2 3.1 block)
CCn1c(Cc2ccccc2)nnc1SCC(=O)Nc1ccc2c(c1)OCO2	none
CCOCCCNC(=S)N1CCC(C(=O)c2ccc3c(c2)OCCO3)CC1	KCNH2 3.1 block -170
COc1ccc(OCc2n(CC(=O)OC3CC(C)CCC3C(C)C)c3ccccc3[n+]2C)cc1 (configuration not stated)	hERG WT inh inconclusive (no result: Luc counter)
C/C(=N\NS(=O)(=O)c1ccc([N+](=O)[O-])cc1)c1ccc(NC(=O)c2ccco2)cc1	none
CCc1nnc(SCC(=O)Nc2ccc3c(c2)OCO3)n1CC	hERG WT inh -205 (no result: Luc counter, KCNH2 3.1 block)
CC(C)c1ccc(NC(=O)CSc2nc3ccsc3c(=O)n2Cc2ccc(C(=O)O)cc2)cc1	none (no result: Luc counter)
OCC1(CCc2ccccc2)CCN(Cc2ccccc2Cl)CC1	KCNH2 3.1 block -80
COc1ccccc1CNCC(=O)NCc1ccc(C)cc1	KCNH2 3.1 block -70.5

High-throughput results: PubChem, National Center for Advancing Translational Sciences (NCATS)
